Read-out in experiment [1]: Tissue plasminogen activator (tPA), PLAT (gene 5327)
In words: BSK_BE3C_tPA: BioMAP Diversity Plus: BE3C Assay for Tissue plasminogen activator (tPA) Biomarker Activity (AID 2283041).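 Note: tPA level quantified by ELISA one day after compound addition.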 Conditions: primary human bronchial epithelial cells; actives raise or lower the signal. In outline:
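Using human lung primary bronchial epithelial cells, tPA was measured by ELISA 24 h after dosing; data fitted relative to DMSO.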

Read-out in experiment [2]: Interleukin-8 (IL8), CXCL8 (gene 3576)
In words: BSK_CASM3C_IL8: BioMAP Diversity Plus: CASM3C Assay for Interleukin-8 (IL8) Biomarker Activity (AID 2283042).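 Note: IL-8 protein level quantified by ELISA.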 Conditions: primary human coronary artery smooth muscle cells; actives raise or lower the signal.

Read-out in experiment [3]: Human Leukocyte Antigen - DR isotype (HLADR), HLA-DRA (gene 3122)
In words: BSK_CASM3C_HLADR: BioMAP Diversity Plus: CASM3C Assay for Human Leukocyte Antigen - DR isotype (HLADR) Biomarker Activity (AID 2283043).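 Note: cell-surface HLA-DR protein level quantified by ELISA.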 Conditions: primary human coronary artery smooth muscle cells; actives raise or lower the signal.

Read-out in experiment [4]: Macrophage colony-stimulating factor (MCSF), CSF1 (gene 1435)
In words: BSK_CASM3C_MCSF: BioMAP Diversity Plus: CASM3C Assay for Macrophage colony-stimulating factor (MCSF) Biomarker Activity (AID 2283044).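 Note: M-CSF protein amount quantified by ELISA after 24 h exposure.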 The settings on record: primary human coronary artery smooth muscle cells; actives raise or lower the signal.

Read-out in experiment [5]: Low-density lipoprotein receptor (LDLR), LDLR (gene 3949)
The experiment in a line: BSK_CASM3C_LDLR: BioMAP Diversity Plus: CASM3C Assay for Low-density lipoprotein receptor (LDLR) Biomarker Activity (AID 2283045).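 Note: LDLR protein level on the cell surface quantified by ELISA.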 The settings on record: primary human coronary artery smooth muscle cells; actives raise or lower the signal.

Read-out in experiment [6]: Monocyte Chemoattractant Protein-1 (MCP1), CCL2 (gene 6347)
The experiment in a line: BSK_CASM3C_MCP1: BioMAP Diversity Plus: CASM3C Assay for Monocyte Chemoattractant Protein-1 (MCP1) Biomarker Activity (AID 2283046).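 Note: MCP-1 level quantified by ELISA 24 h after dosing.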 The settings on record: primary human coronary artery smooth muscle cells; actives raise or lower the signal.

The nature of experiment [7]: BSK_CASM3C_Proliferation: Cell Proliferation Assessment in the BioMAP Diversity Plus: CASM3C Assay (AID 2283047).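 Note: sulforhodamine B total protein stain as relative cell number at 560 nm; sub-confluent cells exposed 48 h before staining; fitted both ways against DMSO so gain or loss of cell number.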 The settings on record: primary human coronary artery smooth muscle cells.
Read-out in experiment [8]: Monokine induced gamma interferon (MIG), CXCL9 (gene 4283)
The experiment in a line: BSK_CASM3C_MIG: BioMAP Diversity Plus: CASM3C Assay for Monokine induced gamma interferon (MIG) Biomarker Activity (AID 2283048).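 Note: MIG protein level measured by ELISA.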 The settings on record: primary human coronary artery smooth muscle cells; actives raise or lower the signal.

Read-out in experiment [9]: serum amyloid A (SAA), SAA1 (gene 6288)
The experiment in a line: BSK_CASM3C_SAA: BioMAP Diversity Plus: CASM3C Assay for serum amyloid A (SAA) Biomarker Activity (AID 2283049).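 Note: SAA protein level quantified by ELISA.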 The settings on record: primary human coronary artery smooth muscle cells; actives raise or lower the signal.

The nature of experiment [10]: BSK_CASM3C_SRB: Viability Assessment in the BioMAP Diversity Plus: CASM3C Assay (AID 2283050).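 Note: total protein by SRB staining as cytotoxicity measure in parallel cultures; cells exposed to compound for 24 h.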 The settings on record: primary human coronary artery smooth muscle cells.
Read-out in experiment [11]: Thrombomodulin, THBD (gene 7056)
In words: BSK_CASM3C_Thrombomodulin: BioMAP Diversity Plus: CASM3C Assay for Thrombomodulin Biomarker Activity (AID 2283051).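 Note: thrombomodulin protein level measured by ELISA 24 h after dosing.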 The settings on record: primary human coronary artery smooth muscle cells; actives raise or lower the signal.

Read-out in experiment [12]: Tissue Factor, F3 (gene 2152)
The experiment in a line: BSK_CASM3C_TissueFactor: BioMAP Diversity Plus: CASM3C Assay for Tissue Factor Biomarker Activity (AID 2283052).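 Note: cell surface tissue factor protein level read by ELISA.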 Conditions: primary human coronary artery smooth muscle cells; actives raise or lower the signal.

Read-out in experiment [13]: Interferon-gamma inducible Protein 10 (IP10), CXCL10 (gene 3627)
In words: BSK_hDFCGF_IP10: BioMAP Diversity Plus: hDFCGF Assay for Interferon-gamma inducible Protein 10 (IP10) Biomarker Activity (AID 2283053). Conditions: primary human foreskin fibroblasts; actives raise or lower the signal. In outline: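 Chemical-treated human skin fibroblasts (primary) were sampled at 24 h for IP-10 by ELISA. Both increases and decreases relative to DMSO were scored.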

Read-out in experiment [14]: Urokinase-type plasminogen activator receptor (uPAR), PLAUR (gene 5329)
In words: BSK_CASM3C_uPAR: BioMAP Diversity Plus: CASM3C Assay for Urokinase-type plasminogen activator receptor (uPAR) Biomarker Activity (AID 2283054).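 Note: cell-surface uPAR protein level quantified by ELISA.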 The settings on record: primary human coronary artery smooth muscle cells; actives raise or lower the signal.

Read-out in experiment [15]: Vascular cell adhesion molecule 1 (VCAM1), VCAM1 (gene 7412)
The experiment in a line: BSK_CASM3C_VCAM1: BioMAP Diversity Plus: CASM3C Assay for Vascular cell adhesion molecule 1 (VCAM1) Biomarker Activity (AID 2283055).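 Note: VCAM-1 protein level quantified by ELISA on the cells.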 Conditions: primary human coronary artery smooth muscle cells; actives raise or lower the signal.

Read-out in experiment [16]: Collagen III, COL3A1 (gene 1281)
In words: BSK_hDFCGF_CollagenIII: BioMAP Diversity Plus: hDFCGF Assay for Collagen III Biomarker Activity (AID 2283056). Conditions: primary human foreskin fibroblasts; actives raise or lower the signal. In outline: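 Cells: human foreskin fibroblasts, primary. Dosing followed by 24 h incubation, then ELISA for collagen III. Both increases and decreases scored relative to DMSO.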

Read-out in experiment [17]: Epidermal growth factor receptor (EGFR), EGFR (gene 1956)
In words: BSK_hDFCGF_EGFR: BioMAP Diversity Plus: hDFCGF Assay for Epidermal growth factor receptor (EGFR) Biomarker Activity (AID 2283057). Conditions: primary human foreskin fibroblasts; actives raise or lower the signal. In outline: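 Cell-based multiplexed assay in primary human foreskin fibroblasts. EGFR is read by ELISA 24 h after treatment and compared with DMSO controls.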

Read-out in experiment [18]: Interleukin-8 (IL8), CXCL8 (gene 3576)
In words: BSK_hDFCGF_IL8: BioMAP Diversity Plus: hDFCGF Assay for Interleukin-8 (IL8) Biomarker Activity (AID 2283058). The settings on record: primary human foreskin fibroblasts; actives raise or lower the signal. In outline:
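IL-8 levels from compound-treated primary human fibroblasts were read by ELISA at 24 h, with DMSO serving as baseline for bidirectional fitting.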

A short description of experiment [19]: BSK_hDFCGF_Proliferation: Cell Proliferation Assessment in the BioMAP Diversity Plus: hDFCGF Assay (AID 2283059).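 Note: curves fitted for both rise and fall of signal versus DMSO baseline.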 The settings on record: primary human foreskin fibroblasts. In outline: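 Sub-confluent human foreskin fibroblast cultures receive test chemical […]. Relative cell number is quantified by sulforhodamine B staining (0.1%, after 10% TCA fixation) at 560 nm, with bidirectional fitting referenced to DMSO.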

Read-out in experiment [20]: Macrophage colony-stimulating factor (MCSF), CSF1 (gene 1435)
In words: BSK_hDFCGF_MCSF: BioMAP Diversity Plus: hDFCGF Assay for Macrophage colony-stimulating factor (MCSF) Biomarker Activity (AID 2283060). The settings on record: primary human foreskin fibroblasts; actives raise or lower the signal. In outline:
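M-CSF levels, determined by ELISA, are taken at 24 h after dosing human skin fibroblasts. Responses in either direction are fitted with DMSO serving as the baseline.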

Activity calls are given as the source filed them. Rule for the calls: active = hit-call score of the fitted dose curve at least 0.9, where 1 is the maximum; inactive = score below 0.9.

As to `Cc1ccccc1[N+](=O)[O-]`, the outcome in experiment [1], in experiment [2], in experiment [3], in experiment [4], in [5] and in experiment [6] was inactive. The outcome in [7], in [8], in [9], in [10], in [11] and in experiment [12] was inactive. Further, the outcome in experiment [13], in experiment [14], in experiment [15], in experiment [16], in [17] and in experiment [18] was inactive. Also, the result in experiment [19] and in [20] was inactive.

As to `C[C@]12CCC(=O)C=C1CC[C@@H]1[C@@H]2CC[C@@]2(C)[C@H]1CC[C@]2(C)O`, the outcome in experiment [1], in [2], in [3], in experiment [4], in experiment [5] and in [6] was inactive. In addition, the result in experiment [7], in experiment [8], in [9], in [10], in experiment [11] and in [12] was inactive. The result in experiment [13], in [14], in [15], in [16], in [17] and in [18] was inactive. In addition, the outcome in experiment [19] and in experiment [20] was inactive.

For the molecule `O=C(O)C(F)(F)C(F)(F)C(F)(F)C(F)(F)C(F)(F)F`, the outcome in [1], in experiment [2], in [3], in experiment [4], in experiment [5] and in [6] was inactive. For the same molecule, the result in [7], in [8], in [9], in experiment [10], in experiment [11] and in experiment [12] was inactive. Further, the result in experiment [13], in experiment [14], in [15], in [16], in [17] and in experiment [18] was inactive. Moreover, the result in [19] and in experiment [20] was inactive.

For the molecule `Cc1cc2c3c(c1)C(c1ccccc1)=N[C@@H](NC(=O)c1ccncc1)C(=O)N3CC2`, the result in experiment [1], in [2], in [3], in [4], in [5] and in experiment [6] was inactive. Besides, the outcome in experiment [7], in experiment [8], in experiment [9], in [10], in [11] and in [12] was inactive. In addition, the outcome in experiment [13], in experiment [14], in [15], in experiment [16], in experiment [17] and in experiment [18] was inactive. Besides, the outcome in experiment [20] was inactive. In [19], the AC50 – broadly, the midpoint of the concentration-response curve, whichever way the signal moves – is 11.5 µM (active).

On to `C[C@]12CCC(=O)C=C1CC[C@@H]1[C@@H]2CC[C@]2(C)C(=O)CC[C@@H]12`, for which the result in experiment [1], in [2], in experiment [3], in experiment [4], in experiment [6] and in experiment [7] was inactive. The result in experiment [8], in experiment [9], in [10], in experiment [11], in experiment [12] and in [13] was inactive. The outcome in experiment [14], in experiment [15], in experiment [16], in experiment [17], in experiment [18] and in experiment [20] was inactive. Moreover, the AC50 in experiment [5] was 4.9 µM (active); in [19], 13.2 µM (active).

For `CCCN(CCC)N=O`, the outcome in [1], in experiment [2], in experiment [4], in experiment [5], in [6] and in [7] was inactive. The result in experiment [8], in experiment [9], in [10], in experiment [11], in [12] and in experiment [13] was inactive. Further, the outcome in [14], in [15], in experiment [16], in experiment [17], in [18] and in [19] was inactive. Also, the outcome in experiment [20] was inactive.

With `Nn1cnnc1`, the outcome in experiment [1], in experiment [2], in experiment [3], in experiment [4], in experiment [5] and in experiment [6] was inactive. Besides, the outcome in experiment [7], in [8], in [9], in [10], in [11] and in experiment [12] was inactive. Besides, the outcome in experiment [13], in [14], in [15], in experiment [16], in [17] and in experiment [18] was inactive. The result in experiment [19] and in experiment [20] was inactive.

As for `Oc1ccc(Cl)cc1Cl`, the outcome in experiment [1], in [2], in experiment [3], in experiment [4], in [5] and in [6] was inactive. The result in experiment [7], in experiment [8], in experiment [9], in experiment [10], in experiment [11] and in experiment [12] was inactive. Further, the result in experiment [13], in experiment [14], in [15], in [16], in experiment [17] and in experiment [18] was inactive. The result in [19] and in experiment [20] was inactive.

Consider `ClC1=C(Cl)[C@]2(Cl)[C@@H]3[C@@H]4C[C@@H]([C@H]5O[C@@H]45)[C@@H]3[C@@]1(Cl)C2(Cl)Cl`, for which the outcome in experiment [1], in experiment [2], in [3], in experiment [4], in experiment [5] and in experiment [6] was inactive. Besides, the result in experiment [8], in experiment [10], in experiment [11], in [12], in [13] and in [14] was inactive. Moreover, the outcome in experiment [15], in experiment [16], in [17], in [18] and in [20] was inactive. Besides, the results for the AC50 in experiment [9] and in [19] were 0.468 µM (active) and 8.97 µM (active), respectively.

Consider `Cc1ccc(O)c(C)c1`, for which the result in experiment [1], in [2], in experiment [4], in experiment [5], in experiment [6] and in [7] was inactive. Also, the outcome in experiment [8], in experiment [9], in experiment [10], in experiment [11], in [12] and in experiment [13] was inactive. The result in [14], in [15], in experiment [16], in [17], in experiment [18] and in [20] was inactive. The half-maximal activity concentration (AC50) was 20.7 µM (active) in experiment [3] and 12.4 µM (active) in experiment [19].

As for `Cc1cc(O)ccc1Cl`, the result in experiment [1], in experiment [2], in [3], in [4], in [5] and in experiment [6] was inactive. Moreover, the result in [7], in [8], in [9], in experiment [10], in [11] and in [12] was inactive. In addition, the outcome in experiment [13], in experiment [14], in experiment [15], in experiment [16], in [17] and in experiment [18] was inactive. Moreover, the result in experiment [19] and in experiment [20] was inactive.
